# Assay results as given in the supplement of paper PMC4022240.
# ± gives the standard deviation.
# T1: HaloTag-ATRX ADD domain (163-292)
# T1 chain: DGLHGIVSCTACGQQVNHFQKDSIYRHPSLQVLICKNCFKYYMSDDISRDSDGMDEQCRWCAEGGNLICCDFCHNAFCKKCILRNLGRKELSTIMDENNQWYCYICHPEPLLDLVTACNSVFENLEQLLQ
# Tests used:
# Test in all cases: peptide microarray binding signal (635 nm), min-max normalized on array (fraction of array maximum); higher = stronger binding
# Conditions in all cases: peptide region: H3 1-13
# [1] = molecular target: T1, HaloTag-ATRX ADD domain (163-292)
# Protocol: (§1)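 Histone 13-mer peptides were synthesized as cellulose conjugates with a C-terminal 20-atom PEG linker and printed in triplicate on nitrocellulose. The sequence given is the unmodified backbone; PTMs (Kme1/2/3, Kac, Sph/Tph, Rme/Rme2a/Rme2s, Rcit) are listed in the label and the 'peptide modifications' condition. Slides were probed at 4 °C for 1 h with biotin-labelled (HQ)5-HaloTag reader fusions (ATRX-ADD, ING2-PHD) then streptavidin-Alexa647, or with rabbit histone antibodies then anti-rabbit Alexa647. The mean 635 nm signal of the triplicate spots was scaled 0-1 between the lowest and highest values on each array.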
# [2] = molecular target: HaloTag-ING2 PHD (mouse Ing2 200-280)
# Protocol: as §1
# [3] = molecular target: anti-H3K4me3 antibody ab8580
# Protocol: as §1
# [4] = molecular target: anti-H3K9me3 antibody ab8898
# Protocol: as §1
# [5] = peptide modifications: H3R8me1 H3K9me2, binder concentration: 1:2,000 dilution
# [6] = peptide modifications: H3R8me1 H3K9me2, binder concentration: 1:10,000 dilution
# [7] = peptide modifications: H3R8me2a H3K9me1, binder concentration: 1:2,000 dilution
# [8] = peptide modifications: H3R8me2a H3K9me1, binder concentration: 1:10,000 dilution
# [9] = peptide modifications: H3R8me2a H3K9me3, binder concentration: 1:2,000 dilution
# [10] = peptide modifications: H3R8me2a H3K9me3, binder concentration: 1:10,000 dilution
# [11] = peptide modifications: H3T3ph H3K4ac, binder concentration: 1:2,000 dilution
# [12] = peptide modifications: H3T3ph H3K4ac, binder concentration: 1:10,000 dilution
# [13] = peptide modifications: H3R8cit H3K9me3, binder concentration: 1:2,000 dilution
# [14] = peptide modifications: H3R8cit H3K9me3, binder concentration: 1:10,000 dilution
# [15] = peptide modifications: H3R8me1, binder concentration: 1:2,000 dilution
# [16] = peptide modifications: H3R8me1, binder concentration: 1:10,000 dilution
# [17] = peptide modifications: H3R8me2s H3K9ac, binder concentration: 1:2,000 dilution
# [18] = peptide modifications: H3R8me2a, binder concentration: 1:2,000 dilution
# [19] = peptide modifications: H3R8me2a, binder concentration: 1:10,000 dilution
# [20] = peptide modifications: H3R8me1 H3K9me3, binder concentration: 1:2,000 dilution
# [21] = peptide modifications: H3R8me1 H3K9me3, binder concentration: 1:10,000 dilution
# [22] = peptide modifications: H3R8me2s H3K9me1, binder concentration: 1:2,000 dilution
# [23] = peptide modifications: H3R8me2s H3K9me1, binder concentration: 1:10,000 dilution
binder,measurement,setting,value
ARTKQTARKSTGG [H3 1-13 A R T K Q T A Rme Kme2 S T G G],peptide microarray binding signal,"[1]; peptide modifications: H3R8me1 H3K9me2, binder concentration: 50 nM",0.0149 ± 0.00099
same,peptide microarray binding signal,"[1]; peptide modifications: H3R8me1 H3K9me2, binder concentration: 500 nM",0.0405 ± 0.00097
same,peptide microarray binding signal,"[2]; peptide modifications: H3R8me1 H3K9me2, binder concentration: 10 nM",0.0115 ± 0.00013
same,peptide microarray binding signal,"[2]; peptide modifications: H3R8me1 H3K9me2, binder concentration: 100 nM",0.0224 ± 0.00044
same,peptide microarray binding signal,[3]; [5],0.00179 ± 7.7e-05
same,peptide microarray binding signal,[3]; [6],0.00108 ± 5.7e-05
same,peptide microarray binding signal,[4]; [5],0.00208 ± 0.00038
same,peptide microarray binding signal,[4]; [6],0.0019 ± 6.5e-05
ARTKQTARKSTGG [H3 1-13 A R T K Q T A Rme2a Kme S T G G],peptide microarray binding signal,"[1]; peptide modifications: H3R8me2a H3K9me1, binder concentration: 50 nM",0.0352 ± 0.0011
same,peptide microarray binding signal,"[1]; peptide modifications: H3R8me2a H3K9me1, binder concentration: 500 nM",0.0882 ± 0.0059
same,peptide microarray binding signal,"[2]; peptide modifications: H3R8me2a H3K9me1, binder concentration: 10 nM",0.033 ± 0.0066
same,peptide microarray binding signal,"[2]; peptide modifications: H3R8me2a H3K9me1, binder concentration: 100 nM",0.0721 ± 0.0073
same,peptide microarray binding signal,[3]; [7],0.00366 ± 0.00063
same,peptide microarray binding signal,[3]; [8],0.00114 ± 3e-05
same,peptide microarray binding signal,[4]; [7],0.00186 ± 0.00023
same,peptide microarray binding signal,[4]; [8],0.00208 ± 7.7e-05
ARTKQTARKSTGG [H3 1-13 A R T K Q T A Rme2a Kme3 S T G G],peptide microarray binding signal,"[1]; peptide modifications: H3R8me2a H3K9me3, binder concentration: 50 nM",0.955 ± 0.067
same,peptide microarray binding signal,"[1]; peptide modifications: H3R8me2a H3K9me3, binder concentration: 500 nM",0.905 ± 0.038
same,peptide microarray binding signal,"[2]; peptide modifications: H3R8me2a H3K9me3, binder concentration: 10 nM",0.126 ± 0.042
same,peptide microarray binding signal,"[2]; peptide modifications: H3R8me2a H3K9me3, binder concentration: 100 nM",0.201 ± 0.059
same,peptide microarray binding signal,[3]; [9],0.0701 ± 0.02
same,peptide microarray binding signal,[3]; [10],0.0416 ± 0.019
same,peptide microarray binding signal,[4]; [9],0.458 ± 0.13
same,peptide microarray binding signal,[4]; [10],0.309 ± 0.082
ARTKQTARKSTGG [H3 1-13 A R Tph Kac Q T A R K S T G G],peptide microarray binding signal,"[1]; peptide modifications: H3T3ph H3K4ac, binder concentration: 50 nM",0.00699 ± 0.00027
same,peptide microarray binding signal,"[1]; peptide modifications: H3T3ph H3K4ac, binder concentration: 500 nM",0.0189 ± 0.0052
same,peptide microarray binding signal,"[2]; peptide modifications: H3T3ph H3K4ac, binder concentration: 10 nM",0.01 ± 0.0027
same,peptide microarray binding signal,"[2]; peptide modifications: H3T3ph H3K4ac, binder concentration: 100 nM",0.024 ± 0.0049
same,peptide microarray binding signal,[3]; [11],0.00177 ± 0.0002
same,peptide microarray binding signal,[3]; [12],0.00325 ± 0.0004
same,peptide microarray binding signal,[4]; [11],0.00104 ± 0.00017
same,peptide microarray binding signal,[4]; [12],0.00156 ± 0.00017
ARTKQTARKSTGG [H3 1-13 A R T K Q T A Rcit Kme3 S T G G],peptide microarray binding signal,"[1]; peptide modifications: H3R8cit H3K9me3, binder concentration: 50 nM",0.325 ± 0.047
same,peptide microarray binding signal,"[1]; peptide modifications: H3R8cit H3K9me3, binder concentration: 500 nM",0.387 ± 0.024
same,peptide microarray binding signal,"[2]; peptide modifications: H3R8cit H3K9me3, binder concentration: 10 nM",0.0423 ± 0.0029
same,peptide microarray binding signal,"[2]; peptide modifications: H3R8cit H3K9me3, binder concentration: 100 nM",0.055 ± 0.0029
same,peptide microarray binding signal,[3]; [13],0.0234 ± 0.008
same,peptide microarray binding signal,[3]; [14],0.0152 ± 0.0012
same,peptide microarray binding signal,[4]; [13],0.331 ± 0.019
same,peptide microarray binding signal,[4]; [14],0.296 ± 0.055
ARTKQTARKSTGG [H3 1-13 A R T K Q T A Rme K S T G G],peptide microarray binding signal,"[1]; peptide modifications: H3R8me1, binder concentration: 50 nM",0.00875 ± 0.0009
same,peptide microarray binding signal,"[1]; peptide modifications: H3R8me1, binder concentration: 500 nM",0.0184 ± 0.00056
same,peptide microarray binding signal,"[2]; peptide modifications: H3R8me1, binder concentration: 10 nM",0.005013 ± 5e-05
same,peptide microarray binding signal,"[2]; peptide modifications: H3R8me1, binder concentration: 100 nM",0.0155 ± 0.0047
same,peptide microarray binding signal,[3]; [15],0.000717 ± 4.6e-05
same,peptide microarray binding signal,[3]; [16],0.000685 ± 2.6e-05
same,peptide microarray binding signal,[4]; [15],0.00071 ± 4.4e-05
same,peptide microarray binding signal,[4]; [16],0.000519 ± 5.6e-06
ARTKQTARKSTGG [H3 1-13 A R T K Q T A Rme2s Kac S T G G],peptide microarray binding signal,"[1]; peptide modifications: H3R8me2s H3K9ac, binder concentration: 500 nM",0.0059 ± 0.0002
same,peptide microarray binding signal,"[2]; peptide modifications: H3R8me2s H3K9ac, binder concentration: 100 nM",0.00574 ± 0.00031
same,peptide microarray binding signal,[3]; [17],0.00142 ± 6.5e-05
same,peptide microarray binding signal,[4]; [17],0.00243 ± 0.00046
ARTKQTARKSTGG [H3 1-13 A R T K Q T A Rme2a K S T G G],peptide microarray binding signal,"[1]; peptide modifications: H3R8me2a, binder concentration: 50 nM",0.00959 ± 0.00045
same,peptide microarray binding signal,"[1]; peptide modifications: H3R8me2a, binder concentration: 500 nM",0.0248 ± 0.0019
same,peptide microarray binding signal,"[2]; peptide modifications: H3R8me2a, binder concentration: 10 nM",0.00812 ± 0.00091
same,peptide microarray binding signal,"[2]; peptide modifications: H3R8me2a, binder concentration: 100 nM",0.0181 ± 0.0056
same,peptide microarray binding signal,[3]; [18],0.00191 ± 0.00018
same,peptide microarray binding signal,[3]; [19],0.000799 ± 2.2e-05
same,peptide microarray binding signal,[4]; [18],0.000951 ± 7e-05
same,peptide microarray binding signal,[4]; [19],0.000634 ± 1.2e-05
ARTKQTARKSTGG [H3 1-13 A R T K Q T A Rme Kme3 S T G G],peptide microarray binding signal,"[1]; peptide modifications: H3R8me1 H3K9me3, binder concentration: 50 nM",0.398 ± 0.0051
same,peptide microarray binding signal,"[1]; peptide modifications: H3R8me1 H3K9me3, binder concentration: 500 nM",0.396 ± 0.0076
same,peptide microarray binding signal,"[2]; peptide modifications: H3R8me1 H3K9me3, binder concentration: 10 nM",0.0338 ± 0.011
same,peptide microarray binding signal,"[2]; peptide modifications: H3R8me1 H3K9me3, binder concentration: 100 nM",0.0759 ± 0.034
same,peptide microarray binding signal,[3]; [20],0.0426 ± 0.012
same,peptide microarray binding signal,[3]; [21],0.0253 ± 0.013
same,peptide microarray binding signal,[4]; [20],0.258 ± 0.015
same,peptide microarray binding signal,[4]; [21],0.171 ± 0.017
ARTKQTARKSTGG [H3 1-13 A R T K Q T A Rme2s Kme S T G G],peptide microarray binding signal,"[1]; peptide modifications: H3R8me2s H3K9me1, binder concentration: 50 nM",0.0145 ± 0.00064
same,peptide microarray binding signal,"[1]; peptide modifications: H3R8me2s H3K9me1, binder concentration: 500 nM",0.0339 ± 0.0019
same,peptide microarray binding signal,"[2]; peptide modifications: H3R8me2s H3K9me1, binder concentration: 10 nM",0.0365 ± 0.0046
same,peptide microarray binding signal,"[2]; peptide modifications: H3R8me2s H3K9me1, binder concentration: 100 nM",0.0547 ± 0.007
same,peptide microarray binding signal,[3]; [22],0.0103 ± 0.0015
same,peptide microarray binding signal,[3]; [23],0.0069 ± 0.0003
same,peptide microarray binding signal,[4]; [22],0.00578 ± 0.0013
same,peptide microarray binding signal,[4]; [23],0.00588 ± 0.00043
